Results taken from PubChem BioAssay (NCATS).
Several values for one entry are separate records, joined by “and”; a condition that tells them apart may be missing. Equal entries are not always repeated. Results filed as inconclusive are left out. Where a structure was tested more than once in an assay, its records may differ in their call. Activity calls are given as the source filed them. The call rests on the fitted dose curve; in most records, active means well fitted inhibition curve with a large enough effect; inconclusive means small, poorly fitted or top-dose-only effect; inactive means flat fitted curve, though single readings scatter.

How the values were obtained:
CRL-7250 = normal cell line; experiment: Cytotoxic Profiling of Annotated Libraries Using Quantitative High-Throughput Screening (AID 1296008); settings: Five cell lines viability, CellTiter-Glo ATP luminescence, 48-72 h; max response: hits give low values; on max response: on the % scale 0 is the no-effect control and ±100 the full control effect
Procedure, shortened: (§1)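 Cytotoxicity was measured as CellTiter-Glo ATP luminescence, read after 10 min at room temperature. Compound treatment of the cells lasted 48 or 72 hr at 37 degrees Celsius in a qHTS format.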

HEK293 = experiment: as above; settings: Five cell lines viability, CellTiter-Glo ATP luminescence, 48-72 h; max response: hits give low values
Procedure, shortened: as §1

HaCat [1] = experiment: as above; settings: Five cell lines viability, CellTiter-Glo ATP luminescence, 48-72 h; max response: hits give low values
Procedure, shortened: as §1

NIH3T3 = experiment: as above; settings: Five cell lines viability, CellTiter-Glo ATP luminescence, 48-72 h; max response: hits give low values
Procedure, shortened: as §1

HACAT [2] = experiment: qHTS assay to identify novel small-molecules to repurpose for Merkel cell carcinoma treatment (AID 1296009); settings: MCC and control cell lines, CellTiter-Glo viability, 72 h; series mostly up to 44.8 µM
Procedure, shortened: (§2)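 Cell viability, measured as CellTiter-Glo luminescence, was normalized between DMSO and no-cell wells. The cells had been exposed to 8- or 11-point compound dilutions for 72 hr at 37 degree celsius.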

HEK293T = experiment: as above; settings: MCC and control cell lines, CellTiter-Glo viability, 72 h; at 44.8 µM (top of the series) unless noted
Procedure, shortened: as §2

MCC-13 = experiment: as above; settings: MCC and control cell lines, CellTiter-Glo viability, 72 h; series mostly up to 46 µM
Procedure, shortened: as §2

MCC-26 = experiment: as above; settings: MCC and control cell lines, CellTiter-Glo viability, 72 h; series mostly up to 46 µM
Procedure, shortened: as §2

P93_24 = experiment: qHTS profiling for inhibitors of Plasmodium falciparum proliferation (AID 504749); settings: P. falciparum in erythrocytes, SYBR Green DNA, 72 h; series mostly up to 28.7 µM
Procedure, shortened: (§3)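 SYBR Green fluorescence of parasite DNA, read after lysis and overnight dark incubation, measured growth over 72 h in erythrocyte culture at 0.3% parasitemia and 2.5% hematocrit. Data normalised to DMSO and 0.29 uM artemisinin, with plate-drift correction.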

P94_40 = experiment: as above; settings: P. falciparum in erythrocytes, SYBR Green DNA, 72 h; series mostly up to 28.7 µM
Procedure, shortened: as §3

PAD = experiment: as above; settings: P. falciparum in erythrocytes, SYBR Green DNA, 72 h; series mostly up to 28.7 µM
Procedure, shortened: as §3

PC15 = experiment: as above; settings: P. falciparum in erythrocytes, SYBR Green DNA, 72 h; series mostly up to 28.7 µM
Procedure, shortened: as §3

PC26 = experiment: as above; settings: P. falciparum in erythrocytes, SYBR Green DNA, 72 h; series mostly up to 28.7 µM
Procedure, shortened: as §3

PC49 = experiment: as above; settings: P. falciparum in erythrocytes, SYBR Green DNA, 72 h; series mostly up to 28.7 µM
Procedure, shortened: as §3

SC27B = experiment: as above; settings: P. falciparum in erythrocytes, SYBR Green DNA, 72 h; series mostly up to 28.7 µM
Procedure, shortened: as §3

TAB109 = experiment: as above; settings: P. falciparum in erythrocytes, SYBR Green DNA, 72 h; series mostly up to 28.7 µM
Procedure, shortened: as §3

TAB113 = experiment: as above; settings: P. falciparum in erythrocytes, SYBR Green DNA, 72 h; series mostly up to 28.7 µM
Procedure, shortened: as §3

TAB165 = experiment: as above; settings: P. falciparum in erythrocytes, SYBR Green DNA, 72 h; series mostly up to 28.7 µM
Procedure, shortened: as §3

KB-3-1 = experiment: Cytotoxic Profiling of Annotated Libraries Using Quantitative High-Throughput Screening (AID 1296008); settings: Five cell lines viability, CellTiter-Glo ATP luminescence, 48-72 h; max response: hits give low values; on max response: on the % scale 0 is the no-effect control and ±100 the full control effect
Procedure, shortened: as §1

W2 = experiment: qHTS profiling for inhibitors of Plasmodium falciparum proliferation (AID 504749); settings: P. falciparum in erythrocytes, SYBR Green DNA, 72 h; series mostly up to 28.7 µM
Procedure, shortened: as §3
Further: nearly all actives have a fitted effect of over 60% in size.
Potency means the concentration at half of the fitted maximal effect.

CCC1(C)CC(=O)NC1=O (stereo not given)
inactive: max response (CRL-7250) 0.182% | outcome (HEK293) | max response (HaCat [1]) -13.5% | outcome (HaCat [1]) | outcome (NIH3T3) | outcome (HACAT [2]) | outcome (HEK293T) | Potency (MCC-13) | Potency (MCC-26)

COC(=O)Nc1nc2ccc(C(=O)c3cccs3)cc2[nH]1
inactive: Potency (P93_24) | Potency (P94_40) | Potency (PAD) | Potency (PC15) | Potency (PC26) | Potency (PC49) | Potency (SC27B) | Potency (TAB109) | Potency (TAB113) | Potency (TAB165) | max response (HaCat [1]) 3.37% and -11.6%
active: Potency (CRL-7250) 46.9 nM and 188 nM | Potency (HEK293) 0.0944 µM | Potency (KB-3-1) 16.6 nM and 231 nM | Potency (NIH3T3) 0.168 µM | Potency (MCC-13) 148 nM and 266 nM | Potency (MCC-26) 132 nM

CCOC(=O)Nc1ccc(NCc2ccc(F)cc2)nc1N
inactive: max response (CRL-7250) -7.5% and -7.01% | max response (HEK293) -4.26% | max response (HaCat [1]) -2.04% and -3.24% | max response (KB-3-1) -2.17% and -13.9% and -5.9% | max response (NIH3T3) 4.91% | outcome (NIH3T3) | Potency (MCC-13) | Potency (MCC-26)
active: Potency (PAD) 10 µM | Potency (PC26) 19 µM | Potency (SC27B) 10 µM | Potency (TAB109) 10 µM | Potency (TAB113) 11.2 µM | Potency (TAB165) 10 µM | Potency (W2) 3.79 µM

CC#C[C@]1(O)CC[C@H]2[C@@H]3CCC4=CC(=O)CCC4=C3[C@@H](c3ccc(N(C)C)cc3)C[C@@]21C
active: Potency (P93_24) 11.2 µM | Potency (PAD) 10 µM | Potency (PC15) 12.6 µM | Potency (PC26) 13.5 µM | Potency (SC27B) 7.94 µM | Potency (TAB109) 11.2 µM | Potency (TAB113) 8.91 µM | Potency (TAB165) 6.31 µM | Potency (W2) 6.75 µM | Potency (HEK293) 9.35 µM
inactive: max response (CRL-7250) -15.2% | max response (HaCat [1]) -29.4% and -8.42% | max response (KB-3-1) -19.9% | max response (NIH3T3) -20.2% and -3.41% | Potency (MCC-13) | Potency (MCC-26)

COc1cc2nc(N(C)CCCNC(=O)C3CCCO3)nc(N)c2cc1OC (stereo not given)
inactive: max response (CRL-7250) -3.88% | max response (HEK293) 0.95% | max response (HaCat [1]) -0.905% and -4.65% | max response (KB-3-1) 9.19% and 1.98% | outcome (NIH3T3) | Potency (MCC-13) | Potency (MCC-26)

Cc1ccc(C(=O)Nc2ccc(S(=O)(=O)O)c3cc(S(=O)(=O)O)cc(S(=O)(=O)O)c23)cc1NC(=O)c1cccc(NC(=O)Nc2cccc(C(=O)Nc3cc(C(=O)Nc4ccc(S(=O)(=O)O)c5cc(S(=O)(=O)O)cc(S(=O)(=O)O)c45)ccc3C)c2)c1
inactive: Potency (P93_24) | Potency (P94_40) | Potency (PAD) | Potency (PC15) | Potency (PC26) | Potency (PC49) | Potency (SC27B) | Potency (TAB113) | Potency (TAB165) | Potency (W2) | max response (CRL-7250) 0.897% | outcome (HEK293) | outcome (HaCat [1]) | max response (KB-3-1) 9.63% and 6.6% | max response (NIH3T3) -7.7% | outcome (NIH3T3) | outcome (HACAT [2]) | outcome (HEK293T) | Potency (MCC-13) | Potency (MCC-26)

Cn1c(=O)c2c(ncn2C)n(C)c1=O
inactive: Potency (P93_24) | Potency (P94_40) | Potency (PAD) | Potency (PC15) | Potency (PC26) | Potency (PC49) | Potency (SC27B) | Potency (TAB109) | Potency (TAB113) | Potency (TAB165) | Potency (W2) | max response (CRL-7250) 0.692% and -3.54% | max response (HEK293) -13.2% and 0.976% | max response (HaCat [1]) 1.8% and -12.8% | max response (KB-3-1) 3.75% | max response (NIH3T3) -9.99% and -2.17% | Potency (MCC-13) | Potency (MCC-26)

CS(=O)(=O)Nc1ccc([N+](=O)[O-])cc1Oc1ccccc1
inactive: Potency (P93_24) | Potency (P94_40) | Potency (PAD) | Potency (PC15) | Potency (PC26) | Potency (PC49) | Potency (SC27B) | Potency (TAB109) | Potency (TAB113) | Potency (TAB165) | Potency (W2) | max response (CRL-7250) -4.36% and 1.83% | max response (HEK293) -3.19% | max response (HaCat [1]) 1.46% | max response (KB-3-1) 0.301% and -0.592% | max response (NIH3T3) 4.35% and -5.34% | Potency (MCC-13) | Potency (MCC-26)

O=C(CCCN1CCC(O)(c2ccc(Cl)cc2)CC1)c1ccc(F)cc1
active: Potency (HEK293) 18.8 µM | Potency (NIH3T3) 21.1 µM
inactive: max response (CRL-7250) -7.49% and -12% | max response (HaCat [1]) 2.18% | outcome (HaCat [1]) | max response (KB-3-1) 1.13% | outcome (NIH3T3) | outcome (HACAT [2]) | Potency (MCC-13) | Potency (MCC-26)

Cc1cc(C(C)(C)C)cc(C)c1CC1=NCCN1
inactive: Potency (P94_40) | Potency (PAD) | Potency (PC15) | Potency (PC26) | Potency (PC49) | Potency (SC27B) | Potency (TAB109) | Potency (TAB113) | Potency (TAB165) | max response (CRL-7250) -1.37% and -2.32% | max response (HEK293) -19.6% and -11.6% | outcome (HaCat [1]) inactive; activator | max response (NIH3T3) -2.36% | outcome (NIH3T3) | outcome (HACAT [2]) inactive; activator | Potency (MCC-13) | Potency (MCC-26)
active: Potency (W2) 4.05 µM

CC1(CN2CCC(n3c(=O)[nH]c4ccccc43)CC2)OCc2ccccc2-n2cccc21 (stereo not given)
inactive: Potency (PC49) | max response (CRL-7250) -0.873% and 0.74% | max response (HaCat [1]) -8% | outcome (HaCat [1]) | max response (KB-3-1) -2.15% and -10% | max response (NIH3T3) -0.569% and -13.1% | outcome (HACAT [2]) | Potency (MCC-13) | Potency (MCC-26)
active: Potency (P93_24) 11.2 µM | Potency (P94_40) 10 µM | Potency (PAD) 8.91 µM | Potency (PC15) 7.94 µM | Potency (PC26) 12 µM | Potency (SC27B) 10 µM | Potency (TAB165) 8.91 µM | Potency (W2) 7.57 µM
